Only a selection was taken, and hits are over-represented in it overall.
DT40 TDP1 no CPT – qHTS for Inhibitors of human tyrosyl-DNA phosphodiesterase 1 (TDP1): qHTS in cells in absence of CPT; Potency, µM (top dose mostly 46.2 µM), for the others: top-dose activity change, negative = growth inhibition, usual class: inhibitors; DT40 Tdp1-/- hTDP1 cells, no CPT, ATP luminescence, 48 h; 15% of 420,000 active; AID 686978, 2013; note: potency is the fitted concentration of half-maximal effect; nearly all actives have a fitted effect of over 55% in size
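Growth of hTDP1-complemented DT40 Tdp1-knockout cells is measured by ATP luminescence after at least 48 hr compound exposure at 37 °C, with DMSO substituting for the 20 nM CPT used in the parallel screen.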
ALOX12 inh – ALOX12 (human) lipoxygenase inhibition | purified 12hLO, xylenol orange hydroperoxide absorbance | Potency, µM (doses to about 108 µM), for the others: top-dose activity change, negative = inhibition, usual class: inhibitors | 1.1% of 580,000 active | AID 1671190; note: potency is the fitted concentration of half-maximal effect
Target sequence (P18054 whole entry, looked up): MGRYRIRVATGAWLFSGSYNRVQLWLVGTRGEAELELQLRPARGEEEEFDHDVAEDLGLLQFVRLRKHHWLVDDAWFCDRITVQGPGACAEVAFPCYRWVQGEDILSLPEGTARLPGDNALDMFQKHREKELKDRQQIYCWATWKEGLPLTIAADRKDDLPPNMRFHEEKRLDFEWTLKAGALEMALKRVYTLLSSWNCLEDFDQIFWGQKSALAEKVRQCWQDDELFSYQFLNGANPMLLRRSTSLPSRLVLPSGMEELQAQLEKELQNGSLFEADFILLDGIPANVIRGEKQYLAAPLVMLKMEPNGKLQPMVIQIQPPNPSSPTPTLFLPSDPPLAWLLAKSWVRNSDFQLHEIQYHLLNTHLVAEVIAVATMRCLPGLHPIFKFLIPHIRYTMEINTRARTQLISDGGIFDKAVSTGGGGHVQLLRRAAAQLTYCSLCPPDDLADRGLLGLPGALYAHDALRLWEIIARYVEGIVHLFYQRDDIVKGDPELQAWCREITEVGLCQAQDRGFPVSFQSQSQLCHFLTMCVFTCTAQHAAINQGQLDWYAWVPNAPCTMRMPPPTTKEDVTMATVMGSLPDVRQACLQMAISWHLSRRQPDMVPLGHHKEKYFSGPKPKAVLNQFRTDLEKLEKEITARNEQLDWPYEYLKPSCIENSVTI
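Purified human 12hLO at 150 nM in 25 mM Hepes, 0.01% Triton X-100, pH 7.0, preincubated 15 min at room temperature with compound. Reaction started with 40 uM arachidonic acid, 30 min at room temperature. Hydroperoxide measured by Fe-xylenol orange, 573/405 nm absorbance ratio.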
HT1080-NT tox – kills 2HG-producing HT-1080-NT fibrosarcoma cells; HT-1080-NT fibrosarcoma viability, CellTiter-Glo ATP luminescence, 48 h; Potency, µM (top dose mostly 46.1 µM), for the others: at the highest dose activity, negative = less viability, hits mostly cytotoxic; 1.6% of 360,000 active; AID 686970;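 note: NT is the 2HG producing partner of a matched IDH1 knockdown line; potency is the fitted concentration of half-maximal effect; 0% = DMSO-treated cells and -100% = media-only wells without cells; nearly all actives have a fitted effect of over 55% in size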
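750 cells/well, RPMI + 5% FBS; 2 h settle, compound pin-transfer, 48 h at 37 degrees C. CellTiter-Glo 10 min RT, luminescence. Normalized to DMSO and media-only wells.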
DT40 TDP1 CPT – growth inhibition of DT40 Tdp1-/-;hTDP1 cells with camptothecin (screen for TDP1 inhibitors) | chicken DT40 Tdp1-/-;hTDP1 cells + 20 nM CPT, ATP luminescence, 48 h | Potency, µM (doses to about 46.2 µM), for inactives: top-dose activity change, negative = growth inhibition, most hits filed as inhibitors | 12% of 420,000 active | AID 686979; note: potency is the fitted concentration of half-maximal effect; nearly all actives have a fitted effect of over 55% in size
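Chicken DT40 Tdp1-/- cells complemented with human TDP1, 400 cells/well, exposed to compounds plus 20 nM camptothecin for at least 48 h at 37 C; viability read as ATP content by CellTiter-Glo luminescence.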
IL-1B inflam inh – inflammasome signaling inhibition, IL-1 beta readout; activity change, % at 57.5 µM; AID 743279; THP-1 LPS/ATP IL-1B secretion, AlphaLISA, 16 h; active compounds read low; 4.7% of 360,000 active; in the data active = activity change below about -50%; inconclusive = mostly about -30% to -49%
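Secreted IL-1B measured by AlphaLISA bead assay after 16 h compound exposure of THP-1 cells; compounds (final up to 57.5 uM) added 1 h before LPS (250 ng/mL) and ATP (1.25 mM) stimulation; lower signal means less secretion.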
HT1080 IDH1KD tx – HT-1080 IDH1 knockdown cell toxicity (counter line); HT-1080 IDH1 knockdown viability, ATP luminescence, 48 h; 2% of 360,000 active; Potency, µM (doses to about 46.1 µM), without a hit: top-dose activity, negative = toxicity, most hits filed as cytotoxic; AID 686971;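 note: potency is the fitted concentration of half-maximal effect; 0% = DMSO wells and -100% = cell-free medium wells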
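Luminescent ATP read-out (CellTiter-Glo, 10 min at room temperature) after 48 h compound exposure at 37 °C gave viability of IDH1-knockdown HT-1080 cells. Activity was normalised to DMSO and cell-free wells, then fitted as concentration-response curves.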
Starred values were filed as active, the others as inactive; i = inactive; ? = inconclusive; . = no result given; [ ] = another dose, or the depositor's remark. Unless noted, calls come from the whole dose curve; as a rule, active = well fitted curve in the direction sought with a large enough effect; inconclusive = small, poorly fitted or top-dose-only effect, or another doubt; inactive = no such curve, though single readings can be large; an effect the other way counts as inactive or inconclusive. Unless noted, % is set by controls: 0 for no effect and ±100 for the full control effect.

SMILES	DT40 TDP1 no CPT	ALOX12 inh	HT1080-NT tox	DT40 TDP1 CPT	IL-1B inflam inh	HT1080 IDH1KD tx
CCCOc1ccc(C(=O)Nc2nc(C)c(Cc3ccc4c(c3)OCO4)s2)cc1	7.3µM*	?	-14%	?	20	?
Cc1cc(O)c(-c2cc(C(=O)Nc3cccc(C(F)(F)F)c3)[nH]n2)cc1C	.	-13%	.	.	.	.
C[C@@H](NC(=O)C1=C[C@@H](NC(=O)c2cccs2)[C@@H](O)[C@H](O)C1)C(N)=O	.	-5%[176 µM]	.	.	.	.
COc1cc(OC)c(Nc2ncnc3onc(-c4cccc(Cl)c4)c23)cc1Cl	-1%	-9%	.	9%	.	.
O=C(CSc1nc2[nH]ncc2c(=O)n1-c1ccc(F)c(F)c1)N1CCc2ccccc21	.	-4%	.	.	.	.
COc1cc(/C=C(/C#N)c2ccccn2)ccc1OCc1cccc(C(F)(F)F)c1	.	6.3µM*	.	.	.	.
COCc1ccc2c(c1)c(OC(C)(C)C(N)=O)nn2CCC(C)C	.	8%[176 µM]	.	.	.	.
O=C(NC1CCCCC1)C(c1ccccc1)n1c(=O)c(-c2ccco2)nc2ccccc21 (stereo unspecified)	21µM*	?	-2%	18µM*	0	1%
Cc1cccc(S(=O)(=O)NC2CCCCCCC2)c1	?	-14%	-13%	21µM*	-6	-8%
CCN(CC)C(=S)Nc1ccc(F)cc1	.	9%	.	.	.	.
CC1=C(C(=O)N2CCCCCC2)CC(CC(=O)NCC2CCCCC2)C(=O)N1Cc1ccc(F)cc1 (stereo unspecified)	?	-49%	-19%	23µM*	-25	-1%
COc1ccc(/C=N/NC(=O)COc2ccc3ccccc3c2)c(C(=O)O)c1OC	?	10%	12%	16µM*	-11	9%
NC(=O)C1CCN(c2oc(-c3cccs3)nc2S(=O)(=O)c2ccc(Cl)cc2)CC1	0%	3%	2%	11%	-55*	-14%
Cc1cccc(C)c1NC(=O)CN1CCN(c2ccc(C(F)(F)F)cn2)CC1	12µM*	6%	-5%	15µM*	6	-26%
NC(=S)NN=C1c2ccccc2-c2c(F)c(F)c(F)c(F)c21	12µM*	?	-17%	7.3µM*	-111*	?
COC(=O)c1ccc(C2NC(=S)N(c3ccccc3)C(C)=C2C(=O)Nc2ccccc2OC)cc1 (stereo unspecified)	0%	?	-3%	?	0	2%
CN(CC(=O)Nc1cccc(F)c1)C(=O)c1cccc(S(=O)(=O)N2CCN(c3ccccc3)CC2)c1	?	184%	-6%	?	?	-6%
C=CCNC(=S)Nc1cccc(C(F)(F)F)c1	.	-21%	.	.	.	.
N#CC1=C(N)C2=CCCC[C@H]2[C@H](c2ccccc2)C1(C#N)C#N	?	-25%	?	?	-56*	?
COc1ccc(OC)c(/C=C/C(=O)OCC(=O)N2C(C)CCCC2C)c1 (stereo unspecified)	10µM*	-2%	-5%	?	-28	9%
CN(C)c1ccc(/C=C/c2nc(-c3ccccc3O)n(-c3ccccc3)n2)cc1	?	-17%	.	16µM*	.	.
Cc1ccc(OCCN2CCN(c3ncnc4scc(-c5ccccc5)c34)CC2)cc1	.	-5%	.	.	.	.
Cc1cccc(-n2cc(CN3CCN(c4cc(N)nc(N)n4)CC3)cn2)c1	.	139%	.	.	.	.
N#Cc1ccc(CN2CCN(C(=O)C3CC(=O)N(c4ccc5c(c4)OCCO5)C3)CC2)cc1 (stereo unspecified)	?	-13%	-2%	?	8	3%
Cc1n[nH]c(C)c1CCC(=O)N/N=C/C=C/c1ccccc1	-11%	-3%	-1%	-12%	-7	-4%
SMILES	DT40 TDP1 no CPT	ALOX12 inh	HT1080-NT tox	DT40 TDP1 CPT	IL-1B inflam inh	HT1080 IDH1KD tx
COc1ccc(C(=O)N2CCC(c3nn(-c4ccccc4)c(=O)[nH]3)CC2)cc1	.	8%	.	.	.	.
Cc1c(-c2ccc(Br)cc2)c(=O)oc2ccc(OC(=O)N3CCOCC3)cc12	?	2%	.	?	.	.
COc1ccc(N(CC(=O)Nc2cc(OC)ccc2OC)S(=O)(=O)c2c(C)nn(C)c2C)cc1	?	40%	-24%	21µM*	?	-17%
COc1cc(=O)n2c(c1C(=O)Nc1ccccc1)CCCC2	.	53%	.	.	.	.
O=C(c1ccc2ccccc2c1)C1CCCN(C(=O)c2cccnc2)C1 (stereo unspecified)	15µM*	3%	-8%	16µM*	i	-23%
Cc1cccc2c1N(Cc1ccccc1OCCC(C)C)C(=O)C2=O	12µM*	-2%	.	15µM*	.	.
O=C(Nc1nc2ccccc2n1CCN1CCOCC1)c1ccc(COc2ccccc2Br)o1	?	13%	-11%	?	-95*	?
O=C(OCC(=O)N1CCN(c2ccccc2)CC1)C1CCCN1S(=O)(=O)c1ccc(Cl)cc1 (stereo unspecified)	21µM*	?	3%	?	7	1%
CCCOc1ccc(-c2cc3onc(-c4ccccc4)c3c(=O)n2C)cc1	18µM*	-19%	14%	26µM*	36	17%
N=C1S/C(=C\c2cccc3ccccc23)C(=O)N1c1ccc(F)cc1	3.7µM*	-10%	?	5.2µM*	-25	-28%
CN(C)S(=O)(=O)c1cc(NC(=O)CSc2cccc[n+]2[O-])ccc1Cl	4%	-29%	7%	-17%	-6	0%
CCN1CC(C(=O)NCc2csc(-c3ncccn3)n2)CCC1=O (stereo unspecified)	.	10%	.	.	.	.
O=C(CC1N=C2c3ccccc3N=C(SCc3ccc(Cl)cc3)N2C1=O)NCCc1ccccc1 (stereo unspecified)	?	2%	.	?	.	.
COc1ccccc1CNc1cc(-c2cccc(C#N)c2)ncn1	-17%	?	.	-21%	.	.
O=C(Nc1ccccc1F)c1cc(-c2ccco2)nc2ccccc12	?	?	-3%	?	10	-7%
CC(C)CCNC(=O)C(CC(C)C)NC(=O)OC(C)(C)C (stereo unspecified)	.	-1%	.	.	.	.
O=C(Nc1ccc(Cl)cc1)Nc1nnc(CSCc2ccc(Cl)cc2)s1	4.1µM*	1%	0%	2.6µM*	-61*	-11%
O=C(NCCCN1CCCC1=O)C1CCCCC1	.	45%	.	.	.	.
COc1ccc(S(=O)(=O)N2CCN(Cc3nc4cc(C(=O)N5CCCCC5)ccc4o3)CC2)cc1	.	-1%	.	.	.	.
